The values that follow come from PubChem BioAssay AID588742 (Southern Research Specialized Biocontainment Screening …, 2011).

Each structure is given as a SMILES string. The whole screen tested about 1,800 compounds, of which about 410 (23%) were called active. No rule for the calls is given here. The list is a sample of the results. Entries with a potency or affinity are not part of this list.

The assay can be described thus: Vero cell cytotoxicity, cytotoxicity control for flavivirus capping enzyme inhibitors (AID 588742). The settings on record: Vero cells viability, cytotoxicity counter-screen; series mostly up to 40 µM.
In the case of `CC1=NN(c2ccc(Br)cc2)C(=O)/C1=C/c1ccc(-c2ccccc2C(=O)O)o1`, the molecule was classed as inactive.

As to `Cc1ccccc1-c1ncc(CN2CCN(C3CCCCC3)C(CCO)C2)cn1` (centres undefined), the call was inactive.

Turning to `CC1(C)Cc2c(C#N)c(N)sc(=S)c2CS1`, the molecule was called inactive.

As for `COc1ccc(N2C(=O)C3CCCN3C2c2cccc(Br)c2)cc1` (centres undefined), the molecule was called inactive.

`O=C(CCc1ccc(S(=O)(=O)N2CCOCC2)cc1)N/N=C/c1ccc(O)c(O)c1O`: the outcome was inactive.

For the molecule `O=[N+]([O-])c1ccc(N/N=C/c2ccc(O)c(O)c2O)c(S(=O)(=O)N2CCOCC2)c1`, the molecule was classed as inactive.

In the case of `Oc1ccc2ccccc2c1C=NC12CN3CCN(CN(C3)C1)C2`, the result was inactive.

On to `O=C(O)c1ccc(N(c2ccccc2)c2ccccc2)cc1`, for which the outcome was inactive.

With `CCN(CC)c1ccc(SS(=O)(=O)O)cc1`, the call was inactive.

Regarding `COc1ccccc1CNC(=O)CN1C(=O)N(C)C2(CCCCC2)C1=O`, the molecule was called inactive.

With `O=c1[nH]n2c(=O)c3c([nH]c2c1N=Nc1cccc(Cl)c1)CCCC3`, the result was inactive.

With `CC(C)CSC1=NSC2=NC(=O)/C(=C\c3ccccc3)C(=N)N12`, the molecule was classed as inactive.

With `Nc1ccc(N2CCOCC2)c2nonc12`, the molecule was called inactive.

For the molecule `CN(C)c1ccc(NC(=O)CCCc2ccccc2)cc1`, the outcome was inactive.

As for `O=C(O)c1cccc(NC2=C(Cl)C(=O)c3ccccc3C2=O)c1`, the outcome was inactive.

On to `Cc1ccccc1SCC(=O)OCC(=O)Nc1ccc(N(C)C)cc1`, for which the molecule was called inactive.

`O=C(O)c1ccc(COc2ccccc2C=C2C(=O)c3ccccc3C2=O)cc1`: the call was inactive.

With `CC(=O)N(C(C)=O)N1C(=O)C2C3c4ccccc4C(c4ccccc43)C2C1=O` (centres undefined), the molecule was classed as inactive.

Regarding `O=C(CN1C(=O)/C(=C2\SC(=S)N(CCS(=O)(=O)O)C2=O)c2ccccc21)Nc1cccc(Br)c1`, the molecule was classed as inactive.

As to `O=C1/C(=C/c2cccc(F)c2)SC(=S)N1NS(=O)(=O)c1ccccc1`, the outcome was inactive.

Regarding `CCNc1sc(C(=O)c2cccs2)c(N)c1C#N`, the call was inactive.

Turning to `CC(C)CN1C(=O)/C(=C/c2ccco2)NC1=S`, the result was inactive.

For `Cc1cccc(OC(C)C(=O)OCC(=O)Nc2sccc2C(N)=O)c1` (centres undefined), the molecule was called inactive.

As to `CC(=O)C1CCC2C3CCC4=CC(=O)CCC4(C)C3(Br)C(=O)CC12C` (centres undefined), the molecule was called inactive.

For `COC(=O)CCC(=O)OC1(C)C(=O)C2=CN(Cc3ccccc3)C(c3ccc(OC)cc3)=CC2=C(Br)C1=O` (centres undefined), the result was inactive.

Turning to `O=c1c([N+](=O)[O-])c(O)c2ccccc2n1Cc1ccccc1`, the result was inactive.

`Nc1nc(N=Nc2ccc(O)cc2)cc(=O)[nH]1`: the molecule was classed as inactive.

Take `Cc1cc(C(=O)O)ccc1-c1ccc(/C=C2\NC(=O)N(Cc3ccc(F)cc3)C2=O)o1`: the molecule was classed as inactive.

Regarding `CCS(=O)(=O)c1nc(S(=O)(=O)c2ccc(Cl)cc2)c(N2CCC(O)CC2)s1`, the call was inactive.
